The values that follow come from ChEMBL document CHEMBL2218924, “A broad activity screen in support of a chemogenomic map for kinase signalling research and drug discovery” (Biochem J, 2013).

Experiment [1] addresses T1, CDK9/cyclin T1 (Homo sapiens) (UniProt O60563+P50750). Conditions: at 1 µM.
For experiment [2], the target named is T1, CDK9/cyclin T1 (Homo sapiens). Conditions: at 10 µM.
Experiment [3] concerns the target T2, Serine/threonine-protein kinase Chk1 (Homo sapiens) (UniProt O14757).
T2 sequence (whole entry): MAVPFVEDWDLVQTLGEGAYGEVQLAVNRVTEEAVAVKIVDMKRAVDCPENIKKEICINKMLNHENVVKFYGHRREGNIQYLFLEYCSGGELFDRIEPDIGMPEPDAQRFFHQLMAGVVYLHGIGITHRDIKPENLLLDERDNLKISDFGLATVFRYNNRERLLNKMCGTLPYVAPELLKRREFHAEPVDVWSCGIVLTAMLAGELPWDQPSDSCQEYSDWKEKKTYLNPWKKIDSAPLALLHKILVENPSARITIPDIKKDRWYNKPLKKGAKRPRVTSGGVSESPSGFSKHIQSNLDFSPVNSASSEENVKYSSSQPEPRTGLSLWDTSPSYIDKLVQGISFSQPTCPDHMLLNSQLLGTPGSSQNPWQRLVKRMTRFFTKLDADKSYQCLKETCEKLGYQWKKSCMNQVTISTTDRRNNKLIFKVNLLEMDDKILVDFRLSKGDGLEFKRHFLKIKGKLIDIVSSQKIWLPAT
Conditions: at 1 µM.

Experiment [4] concerns the target T2, Serine/threonine-protein kinase Chk1 (Homo sapiens). Conditions: at 10 µM.
For experiment [5], the target named is Serine/threonine-protein kinase Chk2 (Homo sapiens) (UniProt O96017). Conditions: at 1 µM.
Chain of Serine/threonine-protein kinase Chk2 (Homo sapiens) (O96017 whole entry): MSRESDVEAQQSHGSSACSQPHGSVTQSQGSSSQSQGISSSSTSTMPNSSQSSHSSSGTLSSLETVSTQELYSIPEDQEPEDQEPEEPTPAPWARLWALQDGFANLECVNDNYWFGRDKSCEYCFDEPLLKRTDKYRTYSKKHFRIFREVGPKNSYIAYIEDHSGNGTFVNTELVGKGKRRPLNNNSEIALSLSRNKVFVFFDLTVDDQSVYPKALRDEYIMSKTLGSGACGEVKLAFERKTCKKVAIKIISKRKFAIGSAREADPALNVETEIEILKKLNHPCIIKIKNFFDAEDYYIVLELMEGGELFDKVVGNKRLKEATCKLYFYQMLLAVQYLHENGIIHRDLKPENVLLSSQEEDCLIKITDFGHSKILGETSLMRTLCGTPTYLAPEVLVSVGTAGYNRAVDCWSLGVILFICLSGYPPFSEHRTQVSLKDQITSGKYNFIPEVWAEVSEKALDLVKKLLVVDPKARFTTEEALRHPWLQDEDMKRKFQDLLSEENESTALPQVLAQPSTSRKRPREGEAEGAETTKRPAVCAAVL
Experiment [6] shares this target. As to conditions: at 10 µM.
The target of experiment [7] is Casein kinase I isoform gamma-1 (Homo sapiens) (UniProt Q9HCP0). Conditions: at 1 µM.
Chain of Casein kinase I isoform gamma-1 (Homo sapiens) (Q9HCP0 whole entry, looked up, canonical isoform): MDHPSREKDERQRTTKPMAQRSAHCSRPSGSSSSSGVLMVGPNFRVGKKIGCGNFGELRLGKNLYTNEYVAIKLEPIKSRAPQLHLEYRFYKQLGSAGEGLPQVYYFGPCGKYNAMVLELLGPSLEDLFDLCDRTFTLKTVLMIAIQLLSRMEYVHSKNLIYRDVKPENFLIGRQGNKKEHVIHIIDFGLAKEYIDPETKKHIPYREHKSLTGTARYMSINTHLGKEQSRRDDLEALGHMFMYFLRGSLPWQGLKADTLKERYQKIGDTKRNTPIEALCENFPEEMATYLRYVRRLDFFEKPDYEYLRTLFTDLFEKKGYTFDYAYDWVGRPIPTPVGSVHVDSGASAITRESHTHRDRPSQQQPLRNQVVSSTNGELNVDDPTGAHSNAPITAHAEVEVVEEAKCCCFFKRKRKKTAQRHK
For experiment [8] the target is unchanged. Conditions: at 10 µM.
For experiment [9], the target named is Casein kinase I isoform delta (Homo sapiens) (UniProt P48730). Conditions: at 1 µM.
Chain of Casein kinase I isoform delta (Homo sapiens) (P48730 whole entry, looked up, canonical isoform): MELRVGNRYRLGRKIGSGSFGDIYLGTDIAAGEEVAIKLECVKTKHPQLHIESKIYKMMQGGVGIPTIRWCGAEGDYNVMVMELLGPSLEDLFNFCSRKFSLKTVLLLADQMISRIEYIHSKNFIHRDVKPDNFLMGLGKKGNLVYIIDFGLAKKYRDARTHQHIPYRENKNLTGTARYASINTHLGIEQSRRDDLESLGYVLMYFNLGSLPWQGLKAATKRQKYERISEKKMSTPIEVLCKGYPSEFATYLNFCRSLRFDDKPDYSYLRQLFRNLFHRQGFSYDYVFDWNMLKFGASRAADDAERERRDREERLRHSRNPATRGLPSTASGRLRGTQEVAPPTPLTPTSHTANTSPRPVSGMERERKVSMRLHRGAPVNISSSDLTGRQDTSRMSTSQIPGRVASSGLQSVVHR
The target is the same in experiment [10]. As to conditions: at 10 µM.

As to `Oc1ccc(-c2nc(-c3ccc(F)cc3)c(-c3ccncc3)[nH]2)cc1`, the residual activity is 94% in experiment [1]; 65% in experiment [2]; 103% in [3]; 92% in [4]; 89% in experiment [5]; 68% in experiment [6]. In addition, the residual activity was 82% in experiment [7], 59% in experiment [8], 7% in experiment [9] and -1% in experiment [10].

Regarding `O=C1NC(=O)c2c1c1c3ccccc3[nH]c1c1[nH]c3cc(Br)ccc3c21`, the residual activity in experiment [1] was 82%; in [2] it was 76%; in [3], 77%; in experiment [4] it was 47%; in experiment [5], 33%; in [6] it was 30%. Further, the residual activity in experiment [7] stood at 104%; in experiment [8], 88%; in experiment [9] it was 92%; in [10], 90%.

Turning to `CN(C)CCCn1cc(C2=C(c3c[nH]c4ccccc34)C(=O)NC2=O)c2ccccc21`, the residual activity in experiment [1] was 17%; in experiment [2], 3%; in experiment [3] it was 54%; in [4], 17%; in experiment [5] it was 52%; in [6], 16%. In addition, the results for the residual activity in experiment [7], in [9] and in experiment [10] were 107%, 90% and 79%, respectively.

On to `Nc1nc(Nc2ccc(S(N)(=O)=O)cc2)nn1C(=S)Nc1c(F)cccc1F`, for which the residual activity is 0% in experiment [1]; -1% in [2]; 0% in experiment [3]; -1% in experiment [4]; 4% in experiment [5]; 0% in experiment [6]. For the same compound, the residual activity in experiment [7] was 4%; in experiment [8] it was 1%; in experiment [9], 59%; in [10] it was 16%.

Turning to `Nc1n[nH]c2nnc(-c3c(-c4ccccc4)nn4ccccc34)cc12`, the residual activity in experiment [1] worked out at 98%; in experiment [2] it was 92%; in experiment [3], 90%; in experiment [4], 82%; in experiment [5] it was 98%; in [6], 78%. The residual activity in [7] was 94%; in [8] it was 84%; in experiment [9] it was 60%; in experiment [10], 17%.

In the case of `CC[n+]1c(/C=C/N(C)c2ccccc2)n(-c2ccccc2)c2ccc(-c3nc4ccccc4s3)cc21`, the residual activity was 119% in experiment [1]; 125% in experiment [2]; 94% in experiment [3]; 83% in experiment [4]; 92% in experiment [5]; 80% in experiment [6]. In addition, the residual activity was found to be 84% in experiment [7], 100% in experiment [8], 87% in experiment [9] and 93% in [10].

On to `COc1cc2ncc(-c3ccccc3)nc2cc1OC`, for which the residual activity in experiment [3] turned out to be 90%; in experiment [4] it was 78%; in experiment [5], 86%; in [6], 88%; in [7], 90%; in [8] it was 78%. Also, the residual activity in [9] is 72%; in experiment [10], 39%.

Consider `c1ccc2c(-c3ccncc3)c[nH]c2c1`, for which the residual activity in experiment [1] came out at 67%; in [2], 20%; in experiment [3], 89%; in experiment [4], 80%; in [5] it was 86%; in [6] it was 100%. Also, the residual activity in [7] came to 96%; in [8], 95%; in [9], 85%; in [10], 81%.

As to `Cc1ccc(S(=O)(=O)/C=C/C#N)cc1`, the residual activity in experiment [1] amounted to 102%; in experiment [2], 87%; in experiment [3], 99%; in experiment [4], 89%; in experiment [5], 85%; in experiment [6], 78%. Besides, the residual activity in [7] turned out to be 80%; in experiment [8], 83%; in experiment [9] it was 96%; in [10] it was 89%.

As to `Cc1cc(Nc2nc(-c3ccccc3)nc3ccccc23)n[nH]1`, the residual activity in experiment [1] was determined as 76%; in experiment [2], 29%; in experiment [3] it was 54%; in experiment [4], 16%; in experiment [5], 22%; in experiment [6], 2%. In addition, the residual activity in [8] turned out to be 28%; in [9], 96%; in experiment [10] it was 51%.

Turning to `Nc1cccc(-c2cc3c(Oc4cccc(O)c4)ncnc3[nH]2)c1`, the residual activity turned out to be 31% in experiment [1]; 5% in [2]; 45% in [3]; 11% in experiment [4]; 54% in [5]; 12% in experiment [6]. Moreover, the residual activity is 86% in experiment [7], 49% in experiment [8], 86% in experiment [9] and 44% in [10].

Take `O=[N+]([O-])c1ccc(-c2nc(-c3ccc(F)cc3)c(-c3ccncc3)[nH]2)cc1`: the residual activity is 103% in experiment [1]; 24% in experiment [2]; 102% in experiment [3]; 92% in [4]; 97% in experiment [5]; 84% in experiment [6]. The residual activity in experiment [7] was 75%; in experiment [8] it was 88%; in experiment [10], 4%.

In the case of `CO[C@H]1[C@@H](OC)C[C@H](C)[C@@H](OC)C2=CC(=O)C=C(NC(=O)/C(C)=C/C=C/[C@H](OC)[C@@H](OC(N)=O)/C(C)=C/[C@@H]1C)C2=O`, the residual activity in experiment [1] came to 100%; in experiment [2] it was 83%; in experiment [3], 96%; in [4] it was 87%; in experiment [5], 91%; in experiment [6], 89%. Also, the residual activity in [7] is 91%; in experiment [8], 94%; in experiment [9], 90%; in experiment [10] it was 81%.

As to `Cc1cc2ncc(-c3ccccc3)nc2cc1C`, the residual activity in [1] was 105%; in experiment [2], 85%; in experiment [3], 94%; in [4], 92%; in experiment [5], 84%; in [6], 89%. Also, the residual activity in experiment [7] was found to be 93%; in experiment [8], 87%; in experiment [9] it was 87%; in experiment [10], 55%.

`N#Cc1cnc2cnc(NCc3cccnc3)cc2c1Nc1ccc(F)c(Cl)c1`: the residual activity in [1] is 93%; in experiment [2], 100%; in experiment [3], 3%; in [4], 1%; in experiment [5], 49%; in experiment [6], 36%. Also, the residual activity in experiment [8] came out at 93%; in experiment [9], 79%; in experiment [10], 62%.

On to `CCOc1cc2ncnc(Nc3cccc(Br)c3)c2cc1OCC`, for which the residual activity in experiment [1] was found to be 94%; in [2], 82%; in experiment [3], 85%; in experiment [4], 82%; in experiment [5], 91%; in [6], 47%. Further, the residual activity was 91% in [7], 87% in [8], 84% in experiment [9] and 51% in experiment [10].

In the case of `COc1ccc(CNc2nc(N(CCO)CCO)nc3c2ncn3C(C)C)cc1`, the residual activity in experiment [1] worked out at 29%; in experiment [2], 0%; in experiment [3], 93%; in [4], 87%; in experiment [5] it was 77%; in [6] it was 33%. Further, the residual activity is 67% in experiment [7], 29% in [8], 40% in [9] and 6% in [10].

In the case of `COc1cc2ncnc(N3CCN(C(=O)Nc4ccc(Oc5ccccc5)cc4)CC3)c2cc1OC`, the residual activity in [1] stood at 94%; in experiment [2], 48%; in experiment [3] it was 82%; in experiment [4], 80%; in experiment [5], 96%; in [6], 96%. For the same compound, the residual activity worked out at 88% in experiment [7], 79% in experiment [8], 78% in experiment [9] and 89% in experiment [10].
